# Assay outcomes (PubChem)
# Compounds with a hit are over-represented: about 4.7% of the library has one in this group of screens.
# TWEAK-Fn14 inh: inhibitors of TWEAK-Fn14 interaction signaling | TWEAK-stimulated Fn14 reporter cells, luciferase luminescence, 8 h | inhibition, % at 10 µM | 360,000 tested, 2% active; in the data active means inhibition above about 50%
# HSP90 inh: HSP90 refolding inhibition in rabbit reticulocyte lysate; 290,000 tested, 0.91% active; luciferase refolding luminescence, 3 h; AID 1789; inhibition, % at 5.6 µM;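 active means inhibition above the screen-wide mean plus 3 SD, computed separately per campaign, cut at about 16% in these data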;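 further: 0% = DMSO wells and 100% = 60 µM geldanamycin wells; inhibitors lower the luminescence because luciferase stays unfolded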
# TROY NFkB inh: TROY signaling inhibition | Q293 LMP1-TROYcd NF-kB luciferase reporter, 4 h | inhibition, % at 10 µM | 360,000 tested, 0.98% active | AID 1347056;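 active means compounds whose plate-normalised and pattern-corrected inhibition of the luciferase reporter signal at the single screening dose is 50% or more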
# HSF-1 act: increases HSF-1 driven luciferase reporter signal; NIH3T3-HGL HSF-1 luciferase reporter, MG132, 8 h; 100% = twice DMSO control signal; activation, % at 9 µM; 300,000 tested, 1.7% active; AID 504408;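 active means mean replicate activation of at least 50% with a set share of replicates each reaching 50%; inconclusive means only one of those two conditions met; inactive means mean below 50% and too few replicates reaching it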;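 further: 0% = median of the neutral control wells and 100% = twice that signal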
# LMP1 NFkB inh: inhibitors of Epstein-Barr LMP1-induced NF-kappaB reporter. LMP1-induced NF-kappaB luciferase reporter cells, luminescence. inhibition, % at 12.5 µM. 350,000 tested, 0.69% active; in the data active means inhibition above about 41%; inconclusive means no clear call, values can overlap the other calls;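 further: 0% = neutral control wells and 100% = reference inhibitor control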
# HSF1 inh: HSF1 inhibition; activity change, negative = inhibition, % at 7.5 µM (by protocol); NIH3T3-HGL HSE-luciferase, MG132-induced, luminescence 8 h; hits give low values; 300,000 tested, 0.77% active;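 active means more than half of replicate wells show activity change below -50%, luminescence cut by over half; inconclusive means some wells, but at most half, below -50%; inactive means no replicate well below -50%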;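 further: luciferase reports HSF-1 transcriptional activity via heat shock element; 0% = median of DMSO wells and -100% = zero luminescence signal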
# * hit, by the source's call; ? = inconclusive; nt = no result shown; ! = a repeat was not active.
SMILES,TWEAK-Fn14 inh,HSP90 inh,TROY NFkB inh,HSF-1 act,LMP1 NFkB inh,HSF1 inh
Cc1cc(S(=O)(=O)N2CCOCC2)ccc1OCC(=O)Nc1ccc(F)cc1,11.7,-2.6,-11.1,6.1,-0.3,-4.4
C[C@@H]1CN([C@H](C)CO)C(=O)CCCn2nncc2CO[C@H]1CN(C)Cc1ccc(O)cc1,3.3,nt,-11.6,nt,1.0,nt
O=c1oc(-c2ccc(Cl)cc2[N+](=O)[O-])nc2ccccc12,-10.6,nt,-10.8,nt,1.6,nt
C=CCOC(=O)/C(=C/c1cccc2ccccc12)NC(=O)c1ccccc1,-14.3,-8.0,-25.0,72.3*,-30.7,54.1
Cc1ccccc1C(=O)NC1CCN(Cc2ccccc2)CC1,-0.3,-0.3,-10.0,6.6,3.2,-2.7
O=[N+]([O-])c1c(Nc2ccccc2O)cc(Cl)c2nonc12,27.1,3.1,63.9*,206.6*,79.2*,150.2
Cc1[nH]c2ccccc2c1C(C[N+](=O)[O-])c1ccco1 (stereo not given),39.4,-1.1,-3.0,18.2,-0.4,6.6
CCN(CC)c1ccc(C(=O)NNC(=O)c2cccn2C)cc1,4.0,nt,-40.8,54.7*,-18.0,18.0
Nc1c(C(=O)NCc2ccco2)nnn1Cc1ccccc1,9.5,-6.9,-27.5,4.0,-5.4,-0.4
COc1cccc(CNC(=O)c2cc3c(C)nc4ccccc4c3o2)c1,52.3*,0.1,44.0,2.1,18.1,-5.9
O=C(Nc1sc2c(c1C(=O)O)CCCCC2)c1ccco1,55.5*,8.0,0.7,22.1,3.7,-7.1
Cc1ccc(C(=O)Nc2cccc(C(F)(F)F)c2)cc1NC(=O)c1ccno1,-36.4,nt,5.5,-55.8,46.1*,-46.6
O=C(O)c1cccc2cccc(-c3c4ccc(=O)c(O)c-4oc4c(O)c(O)ccc34)c12,81.6*,nt,-3.0,13.9,-1.6,13.9
O=c1[nH]c(=O)n(C2OC(CO)C(O)C2O)c2c1CCCC2 (stereo not given),-1.2,nt,6.2,nt,nt,nt
CCN1/C(=C(\O)c2ccccc2)C(=O)c2ccccc2S1(=O)=O,-12.5,1.2,4.5,-78.4,-9.0,-69.8*
CCC(c1nnnn1-c1ccc2c(c1)OCCO2)N1CCN(C/C=C/c2ccccc2)CC1 (stereo not given),58.4*,nt,26.7,nt,nt,nt
COc1ccc(C(=O)NCCCC2CCCC2)cc1OC1CCN(C(C)C)CC1,-11.3,nt,-34.9,nt,-2.2,nt
N#CC1(NC(=O)COC(=O)c2ccccc2[N+](=O)[O-])CCCCC1,-14.0,nt,-31.4,16.4,3.8,10.7
COc1ccccc1Nc1ccc2nonc2c1[N+](=O)[O-],89.3*,3.4,-25.1,-53.9,8.3,-45.4
COc1ccc(C2OC(CCc3ccccc3)CC3=C2C(=O)OC(C)(C)O3)cc1 (stereo not given),4.4,nt,13.3,nt,nt,nt
O=C(Cc1ccccc1F)Nc1nc(-c2ccc(F)cc2)cs1,51.6*,0.9,57.6*,38.7,-47.7,11.4
COc1ccccc1/C=C/C(=O)c1ccc(Cl)cc1,13.9,3.1,-4.6,17.9,68.1*,1.4
CCCc1nnc(NC(=O)c2nc(S(=O)(=O)Cc3ccc(C)cc3)ncc2Cl)s1,95.0*,4.7,62.0*,-81.7,21.8,-80.0*
Cc1ccc(S(=O)(=O)CCC(=O)c2ccc(F)cc2)cc1,3.8,-4.1,0.1,-3.4,-4.0,-5.1
CCC(=O)NC(c1cc(Cl)c2cccnc2c1O)C(C)C (stereo not given),12.1,nt,-13.0,nt,47.2*,nt
SMILES,TWEAK-Fn14 inh,HSP90 inh,TROY NFkB inh,HSF-1 act,LMP1 NFkB inh,HSF1 inh
CC1(C(=O)NS(C)(=O)=O)CCN1C(=O)C/C=C/c1ccccc1 (stereo not given),5.1,nt,4.9,nt,nt,nt
N=C(N)c1ccccc1,3.9,nt,-2.0,-18.2,81.5*!,-4.7
CN(C)CCn1c(N)nc2ccccc21,4.1,-0.2,2.4,-6.5,0.0,-8.0
CC(=O)OC1CCC2(C)C(CCC3C4CC=C(C(C)=O)C4(C)OC(=O)CC32)C1 (stereo not given),102.1*,nt,42.7,nt,79.3*,nt
CC1(c2nnnn2Cc2ccccc2)CCC(=O)N1CCc1ccc(O)cc1 (stereo not given),-7.3,nt,-11.3,nt,nt,nt
CCN(C(=O)CSc1nc2cc(C(=O)O)ccc2c(=O)n1-c1ccccc1F)C1CCS(=O)(=O)C1 (stereo not given),-20.0,nt,0.4,nt,2.9,nt
N#Cc1cc(-c2ccccc2)nc(NN)n1,31.1,2.8,34.5,3.3,-11.6,0.5
Cc1ccc(NC(=O)NC(=O)CN2CCC(C(N)=O)CC2)c(C)c1,5.0,nt,-21.5,nt,-20.6,nt
